# Screening results: PubChem BioAssay, National Center for Advancing Translational Sciences (NCATS)
# DT40 TDP1 no CPT – qHTS for Inhibitors of human tyrosyl-DNA phosphodiesterase 1 (TDP1): qHTS in cells in absence of CPT | actives 15% (n = 420,000) | DT40 Tdp1-/- hTDP1 cells, no CPT, ATP luminescence, 48 h | Potency, µM (doses to about 46.2 µM), for inactives: at the highest dose activity change, negative = growth inhibition, most hits filed as inhibitors; further: potency means the concentration at half of the fitted maximal effect; on the % scale 0 is the no-effect control and ±100 the full control effect; nearly all actives have a fitted effect of over 55% in size
#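 A cellular qHTS used chicken DT40 cells lacking endogenous Tdp1 but carrying stably transfected human TDP1. Compounds were applied without camptothecin, and cell growth kinetics were judged by ATP-dependent luminescence after ≥48 hr.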
# SW480 rereplic – DNA re-replication induction in SW480 cells; SW480 DNA re-replication, Hoechst DNA content imaging, 48 h; Potency, µM (titrated, usually from 46.1 µM), without a hit: top-dose re-replication activation, usual class: activators; actives 1.8% (n = 340,000); AID 624297; further: potency means the concentration at half of the fitted maximal effect; % of control where 0% means no effect; nearly all actives have a fitted effect of over 55% in size
#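 Per well, 250 cells were exposed to pinned compound for 48 hr. Nuclear DNA was visualised with Hoechst (40 min, 37 C) and total object intensity recorded by fluorescence scanning.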
# Chronic BCR inh – blocks chronic active B-cell receptor signaling | AID 493014 | ABC-DLBCL IkBa-CBG/CBR reporter, luminescence ratio, 4 h | Potency, µM (highest dose often 46.1 µM), for the others: at the top dose activity change, negative = inhibition, actives largely listed as inhibitors | actives 0.05% (n = 340,000); active means well fitted inhibition curve with a large enough effect in the signal ratio, with a control signal flat, not every such curve was filed as active; inconclusive means small, poorly fitted or top-dose-only effect, or effect the other way, or a change in a side signal; the % refers to the signal ratio;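 further: potency means the concentration at half of the fitted maximal effect; plate controls were basal doxycycline-induced cells for no effect and cells given 10 µM MG132 for full effect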
#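 Doxycycline induced both beetle luciferases in TMD8 lymphoma cells; IKK-driven degradation limits the IkappaBalpha-fused green signal, while red luminescence normalises for cell number and nonspecific effects. Compounds tested up to 46 uM, 4 hrs.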
# IL1B secr inh – inflammasome signaling inhibition, IL-1 beta readout. THP-1 LPS/ATP IL-1B secretion, AlphaLISA, 16 h; stronger effect = lower value. activity change, % at 57.5 µM. actives 4.7% (n = 360,000). AID 743279; in the data active means activity change below about -50%; inconclusive means mostly about -30% to -49%; further: on the % scale 0 is the no-effect control and ±100 the full control effect
#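 THP-1 cells pretreated 1 hr with compounds (up to 57.5 uM final), then stimulated with LPS (250 ng/mL final) plus ATP (1.25 mM final); secreted IL-1B measured by AlphaLISA after 16 hr, decreased signal indicating inhibition.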
# MCF10A rerep – DNA re-replication induction in MCF 10a cells; AID 624296; Potency, µM (doses to about 46.1 µM), for the others: top-dose activity, positive = re-replication, usual class: activators; MCF 10A DNA re-replication, Hoechst nuclear intensity, 48 h; actives 2.9% (n = 350,000); further: potency means the concentration at half of the fitted maximal effect; % of control where 0% means no effect; nearly all actives have a fitted effect of over 50% in size
# TDP1 cell CPT – DT40-hTDP1 cell growth loss with CPT; chicken DT40 Tdp1-/-;hTDP1 cells + 20 nM CPT, ATP luminescence, 48 h; Potency, µM (highest dose often 46.2 µM), inactives show at the highest dose activity change, negative = growth inhibition, hits mostly inhibitors; actives 12% (n = 420,000); further: potency means the concentration at half of the fitted maximal effect; on the % scale 0 is the no-effect control and ±100 the full control effect; nearly all actives have a fitted effect of over 55% in size
#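 Chicken DT40 Tdp1-/- cells complemented with human TDP1, 400 cells/well, exposed to compounds plus 20 nM camptothecin for at least 48 h at 37 C; viability read as ATP content by CellTiter-Glo luminescence.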
# * = called active by the depositor; ? = inconclusive; / = no result given; [ ] = dose if it differs, or a comment. Compounds with a hit are over-represented: about 19% of the library has one in this group of screens. Unless noted, the call rests on the fitted dose curve; in most records, active means well fitted curve in the direction sought with a large enough effect; inconclusive means small, poorly fitted or top-dose-only effect, or another doubt; inactive means no such curve, though single readings can be large; an effect the other way counts as inactive or inconclusive.
SMILES,DT40 TDP1 no CPT,SW480 rereplic,Chronic BCR inh,IL1B secr inh,MCF10A rerep,TDP1 cell CPT
COC(=O)C1=C(C)NC(C)=C(C(=O)OCCCN2CCC(c3ccccc3)(c3ccccc3)CC2)[C@H]1c1cccc([N+](=O)[O-])c1,11.9µM*,/,/,/,/,11.9µM*
Cc1ccc(-c2cc(C(=O)NCCCN3CCOCC3)c3ccccc3n2)cc1C,?,0.5%,11.5%,-10.3,-0.9%,-3.8%
COc1cc(CNc2ncnc3c2ncn3[C@H]2CN(Cc3ccncc3)C[C@@H](CO)O2)cc(OC)c1OC,13µM*,/,/,74.4,/,13µM*
NC(=O)c1ccc[n+]([C@@H]2O[C@H](COP(=O)([O-])OP(=O)(O)OC[C@H]3O[C@@H](n4cnc5c(N)ncnc54)[C@H](O)[C@@H]3O)[C@@H](O)[C@H]2O)c1,-18.3%[21.1 µM],/,/,/,/,7.0%[21.1 µM]
Nc1ccn([C@@H]2O[C@H](COS(=O)(=O)O)[C@@H](O)[C@H]2O)c(=O)n1,1.84µM*,-33.1%,-2.9%,20.1,11.6%,9.2µM*
CCN(CC)CCn1c(=O)n(-c2ccc(Cl)cc2)c(=O)c2c3c(sc21)CN(C)CC3,20.6µM*,?,?,-24.5,?,29.1µM*
COCc1c(Br)c(C)nc(OCC(=O)N/N=C/c2ccc(C)o2)c1C#N,6.5%,7.9%,-19.2%,-23.3,0.731µM*,-11.0%
CC(C)(C)OC(=O)C(C1NC(C(=O)O)C(C)(C)S1)N1C(=O)c2ccccc2C1=O (configuration not stated),-8.9%,-1.6%,/,5.4,1.2%,9.5%
Cc1ccnc(NC(=O)CCC(=O)N(CC(=O)NCc2ccc(F)cc2)Cc2ccccc2)c1,?,-3.7%,-25.6%,43.4,-6.0%,-22.3%
O=C(Nc1ccc(F)c(Cl)c1)c1ccc2sc([C@@H]3O[C@H](CO)[C@H](O)[C@H](O)[C@H]3O)nc2c1,-10.5%,/,/,9.3,/,-6.5%
C[C@H](NC(=O)c1nc[nH]c1C(=O)NCc1ccc(CNC(=O)OC(C)(C)C)cc1)c1ccccc1,?,4.3%,?,-22.1,14.6µM*,?
COc1ccc(-c2csc(NC(C)c3nc4cc(C(F)(F)F)ccc4n3CCOCCO)n2)cc1 (configuration not stated),18.4µM*,33.0%[9.22 µM],/,?,24.0%,16.4µM*
COc1ccc(-c2onc(C)c2C)cc1S(=O)(=O)NCc1ccc(C)o1,3.26µM*,/,/,/,/,2.91µM*
Cc1ccc2c(c1)N(C(=O)CCC(=O)NCc1cccc(F)c1)CCO2,12.8%,-2.8%,-6.0%,-5.0,1.4%,0.4%
CCOC(=O)N1CCc2c(sc3c2c(=O)n(CCc2ccccc2)c(=O)n3CC(=O)Nc2ccc(C)cc2)C1,7.31µM*,/,/,/,/,9.2µM*
CN1CCN(C(=O)C2CCN(c3ncc(C(F)(F)F)cc3Cl)CC2)CC1,20.6µM*,13.5%,1.1%,22.8,?,?
CC(C)COc1ccc(C(=O)N2CCC(c3nc4ccccc4s3)CC2)cc1,?,/,/,/,/,-6.5%
Cc1c(NC(=O)COC(=O)Cc2ccc(F)cc2)c(=O)n(-c2ccccc2)n1C,-11.8%,-14.3%,-0.1%,2.5,-0.2%,2.7%
Cc1cccc(NC(=O)COC(=O)c2cc3ccccc3oc2=O)c1,16.9%,20.6µM*,4.5%,0.2,0.651µM*,-0.1%
Cc1c(C(=O)N2CCCCC2)c(S(=O)(=O)NCCc2ccc(Cl)cc2)c(C)n1C,20.6µM*,-15.2%,-10.3%,-0.7,-3.0%,?
O=C(Cc1cccc2ccccc12)NCCc1ccccc1,1.1%,-5.5%,?,21.2,?,-4.9%
Cc1cccc(CNC(=O)c2ccc3c(c2)N(C)C(=O)C2CCCCN32)c1 (configuration not stated),?,/,/,/,/,13µM*
CCOC(=O)CSc1nc2ccccc2c(=O)n1C1CCCC1,-15.4%,-3.9%,-9.1%,32.0,22.5%,-4.5%
O=c1c2c3c(sc2n(Cc2ccc(F)cc2Cl)c(=O)n1-c1ccc(Cl)cc1)CCC3,-11.3%,/,/,/,/,-12.1%
COc1cccc(CCc2ccccc2OCC(CN(C)C)OC(=O)CCC(=O)O)c1 (configuration not stated),11.2µM*,29.9µM*,/,/,29.3%,15.8µM*
SMILES,DT40 TDP1 no CPT,SW480 rereplic,Chronic BCR inh,IL1B secr inh,MCF10A rerep,TDP1 cell CPT
Cc1ccc2nc3c(c(N)c2c1)CCN3C,?,28.0%,-3.2%,?,23.1µM*,?
CCN(CC)C(=O)C1CCCN(c2ncnc3c2c(-c2ccccc2)cn3-c2cccc(C)c2)C1 (configuration not stated),?,/,-0.1%,/,/,14.6µM*
CCn1nc(C)c(CNC(=O)c2cc(COc3ccccc3SC)on2)c1C,?,0.9%,?,-11.8,-1.1%,20.6µM*
COc1ccc(NCc2nnc(SCC(=O)Nc3ccccc3OC)o2)cc1,-18.8%,-0.7%,?,11.2,0.4%,-14.3%
CCOC(=O)C1=C(CN2CCOCC2)NC(=O)NC1c1cccc([N+](=O)[O-])c1 (configuration not stated),6.0%,-5.8%,7.8%,10.2,1.2%,7.6%
Cn1nc(C(=O)NC2CCCCC2)c2c1-c1ccccc1SC2,?,1.1%,5.8%,11.4,4.9%,25.9µM*
CCOc1ccc2c(=O)c(Oc3ccccc3)c(C)oc2c1,20.6µM*,-4.3%,7.2%,1.1,0.0%,?
Cc1ccc(Cn2ncc3c(N4CCN(c5ccccc5C)CC4)ncnc32)cc1,16.4µM*,11.9%,?,?,?,23.1µM*
CCOc1ccc(NC(=O)OCCN2CCN(CCc3ccccc3)C(C)C2)cc1 (configuration not stated),?,5.3%,/,-69.8*,?,?
Cc1ccc(S(=O)(=O)N2CCC(=O)N([C@H](COCc3ccc(Cl)cc3)Cc3ccccc3)CC2)cc1,?,/,/,-13.0,/,?
Brc1ccc(N/N=C(/N=Nc2nn[nH]n2)c2ccccc2)cc1,2.59µM*,?,?,105.7,-0.3%,2.91µM*
COCCCNCCCOc1ccc(C)cc1Br,?,-0.5%,-6.1%,-20.0,11.8%,?
O=C(Nc1nc2cc3c(cc2s1)OCO3)c1ccco1,?,?,?,-1.6,?,?
Cn1nc(-c2ccccc2)c(C(O)c2ccc(Cl)cc2)c1Cl (configuration not stated),?,-2.3%,4.6%,20.9,428.0%[0.0737 µM],?
CCOC(=O)N/N=C\c1ccc(-c2cc(Cl)ccc2Cl)o1,-22.2%,-17.0%,?,44.6,?,?
O=C(NCc1ccccc1Cl)C1CCCN(c2nc3ccsc3c(=O)s2)C1 (configuration not stated),/,/,5.9%,/,/,/
Cc1ccc(C(=O)Sc2cccccc2=O)cc1,0.517µM*,?,?,-97.3*,2.06µM*,0.731µM*
CC(C)CCNC(=O)CCn1c(=S)oc2ccccc21,-11.1%,-0.2%,6.6%,5.8,6.1%,-0.4%
